Results: PMC7862700, “An all-to-all approach to the identification of sequence-specific readers for epigenetic DNA modifications on cytosine”

Legend:
Experiment in all cases: DAPPL (digital affinity profiling via proximity ligation, sequencing); 10 mM Tris-HCl pH 7.5, 50 mM NaCl, 1 mM DTT, 4% glycerol, room temperature, 30 min; GST-TFs on glutathione beads, 16-mer random dsDNA library, 0.1% formaldehyde crosslink after washing; high values mean tight binding
FLI1 = biological target: T1, FLI1 (Homo sapiens, UniProt Q01543 1-452); details: protein: recombinant; tags: N-terminal GST; dsDNA, one strand shown
T1 sequence: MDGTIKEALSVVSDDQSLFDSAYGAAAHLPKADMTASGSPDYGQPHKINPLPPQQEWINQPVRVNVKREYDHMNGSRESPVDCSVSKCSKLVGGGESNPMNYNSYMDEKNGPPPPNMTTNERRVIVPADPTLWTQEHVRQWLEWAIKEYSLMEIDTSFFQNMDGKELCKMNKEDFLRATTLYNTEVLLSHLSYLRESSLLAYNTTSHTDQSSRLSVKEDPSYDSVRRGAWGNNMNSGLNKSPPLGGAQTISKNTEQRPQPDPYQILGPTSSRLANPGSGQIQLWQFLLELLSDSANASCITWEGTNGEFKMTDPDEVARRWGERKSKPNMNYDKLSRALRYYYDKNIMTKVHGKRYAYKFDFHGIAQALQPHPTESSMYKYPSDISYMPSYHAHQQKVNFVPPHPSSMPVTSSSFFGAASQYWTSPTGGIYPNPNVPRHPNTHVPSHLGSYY
Procedure, shortened: (§1)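 Each value of binding signal is a hexamer's read frequency for a factor divided by the same hexamer's frequency in the tag-only sample. Barcoded, bead-captured GST fusions of human transcription factors made in yeast were pooled with that sample and incubated with 200 nmole of a random double-stranded 16-mer DNA library in Tris/NaCl/DTT/glycerol buffer at room temperature for 30 min. Washing, 0.1% formaldehyde crosslinking, proximity ligation, PCR and Illumina NextSeq500 sequencing followed.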

ELK1 = biological target: T2, ELK1 (Homo sapiens, UniProt P19419 1-428); details: protein: recombinant; tags: N-terminal GST; dsDNA, one strand shown
T2 sequence: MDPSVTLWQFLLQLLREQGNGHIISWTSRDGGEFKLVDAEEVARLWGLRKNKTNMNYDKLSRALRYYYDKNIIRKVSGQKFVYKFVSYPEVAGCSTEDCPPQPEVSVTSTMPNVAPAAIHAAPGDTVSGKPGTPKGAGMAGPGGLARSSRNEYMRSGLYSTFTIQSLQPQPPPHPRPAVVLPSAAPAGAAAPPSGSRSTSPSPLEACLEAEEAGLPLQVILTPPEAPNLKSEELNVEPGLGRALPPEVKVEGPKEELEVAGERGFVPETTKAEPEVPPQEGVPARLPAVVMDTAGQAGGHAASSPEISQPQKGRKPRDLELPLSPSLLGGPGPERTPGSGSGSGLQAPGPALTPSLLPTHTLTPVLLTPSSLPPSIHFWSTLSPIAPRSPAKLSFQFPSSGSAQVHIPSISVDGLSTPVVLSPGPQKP
Procedure, shortened: as §1

GABPA = biological target: T3, GABPA (Homo sapiens, UniProt Q06546 1-454); details: protein: recombinant; tags: N-terminal GST; dsDNA, one strand shown
T3 sequence: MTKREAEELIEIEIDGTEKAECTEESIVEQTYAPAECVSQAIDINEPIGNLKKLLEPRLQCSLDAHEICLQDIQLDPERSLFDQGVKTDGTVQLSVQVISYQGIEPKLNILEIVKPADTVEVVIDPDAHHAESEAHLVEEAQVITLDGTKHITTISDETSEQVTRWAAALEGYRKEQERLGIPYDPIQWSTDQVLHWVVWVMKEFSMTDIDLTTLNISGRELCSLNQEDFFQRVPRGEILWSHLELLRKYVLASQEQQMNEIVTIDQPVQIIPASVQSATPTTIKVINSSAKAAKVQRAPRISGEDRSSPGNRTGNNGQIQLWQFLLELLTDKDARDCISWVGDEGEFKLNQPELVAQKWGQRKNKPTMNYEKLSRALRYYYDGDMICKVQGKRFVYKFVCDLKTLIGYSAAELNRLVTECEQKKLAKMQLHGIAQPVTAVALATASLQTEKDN
Procedure, shortened: as §1

ERG = biological target: T4, ERG (Homo sapiens, UniProt P11308 1-479); details: protein: recombinant; tags: N-terminal GST; dsDNA, one strand shown
T4 sequence: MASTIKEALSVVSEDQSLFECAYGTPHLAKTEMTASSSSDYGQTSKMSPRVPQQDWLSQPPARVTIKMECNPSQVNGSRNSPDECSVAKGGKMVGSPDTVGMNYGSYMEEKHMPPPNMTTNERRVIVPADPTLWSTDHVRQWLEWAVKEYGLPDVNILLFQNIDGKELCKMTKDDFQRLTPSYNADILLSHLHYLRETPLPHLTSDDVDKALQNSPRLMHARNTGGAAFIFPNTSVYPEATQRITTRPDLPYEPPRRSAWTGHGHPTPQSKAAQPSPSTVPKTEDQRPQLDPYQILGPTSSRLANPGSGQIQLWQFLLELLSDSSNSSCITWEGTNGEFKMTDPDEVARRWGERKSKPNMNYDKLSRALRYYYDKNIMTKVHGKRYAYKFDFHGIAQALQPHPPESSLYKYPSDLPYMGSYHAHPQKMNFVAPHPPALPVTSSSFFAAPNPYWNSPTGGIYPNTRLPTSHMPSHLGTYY
Procedure, shortened: as §1

ELF1 = ELF1 (Homo sapiens, UniProt P32519 1-619); details: protein: recombinant; tags: N-terminal GST; dsDNA, one strand shown
Sequence of ELF1 (P32519 whole entry): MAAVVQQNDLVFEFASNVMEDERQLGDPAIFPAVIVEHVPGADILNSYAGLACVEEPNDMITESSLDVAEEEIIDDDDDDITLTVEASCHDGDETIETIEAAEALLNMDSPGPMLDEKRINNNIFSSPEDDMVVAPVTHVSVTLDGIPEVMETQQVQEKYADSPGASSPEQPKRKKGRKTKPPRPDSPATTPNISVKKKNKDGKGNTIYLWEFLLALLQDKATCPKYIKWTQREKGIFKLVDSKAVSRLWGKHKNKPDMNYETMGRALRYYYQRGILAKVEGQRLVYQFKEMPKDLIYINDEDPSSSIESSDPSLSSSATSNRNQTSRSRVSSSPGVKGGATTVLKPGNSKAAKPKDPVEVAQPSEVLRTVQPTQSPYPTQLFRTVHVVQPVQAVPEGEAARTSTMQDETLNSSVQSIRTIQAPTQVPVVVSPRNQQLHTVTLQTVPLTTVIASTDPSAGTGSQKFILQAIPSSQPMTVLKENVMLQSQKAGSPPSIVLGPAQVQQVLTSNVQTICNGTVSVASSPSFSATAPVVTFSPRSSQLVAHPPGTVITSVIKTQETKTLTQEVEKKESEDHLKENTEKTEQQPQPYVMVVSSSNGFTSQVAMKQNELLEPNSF
Procedure, shortened: as §1

EHF = biological target: T5, EHF (Homo sapiens, UniProt Q9NZC4 1-300); details: protein: recombinant; tags: N-terminal GST; dsDNA, one strand shown
T5 sequence: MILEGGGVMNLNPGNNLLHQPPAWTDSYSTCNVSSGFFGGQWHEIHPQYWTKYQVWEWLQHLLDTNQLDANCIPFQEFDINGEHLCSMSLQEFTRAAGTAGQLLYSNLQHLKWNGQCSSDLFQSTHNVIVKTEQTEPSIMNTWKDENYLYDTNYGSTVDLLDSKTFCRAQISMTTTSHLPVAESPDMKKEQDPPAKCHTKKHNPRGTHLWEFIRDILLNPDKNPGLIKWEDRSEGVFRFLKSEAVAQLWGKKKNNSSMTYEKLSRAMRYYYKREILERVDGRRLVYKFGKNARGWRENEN
Procedure, shortened: as §1

SPI1 = SPI1 (Homo sapiens, UniProt P17947 1-270); details: protein: recombinant; tags: N-terminal GST; dsDNA, one strand shown
Procedure, shortened: as §1

SPIB = SPIB (Homo sapiens, UniProt Q01892 1-262); details: protein: recombinant; tags: N-terminal GST; dsDNA, one strand shown
Sequence of SPIB (Q01892 whole entry): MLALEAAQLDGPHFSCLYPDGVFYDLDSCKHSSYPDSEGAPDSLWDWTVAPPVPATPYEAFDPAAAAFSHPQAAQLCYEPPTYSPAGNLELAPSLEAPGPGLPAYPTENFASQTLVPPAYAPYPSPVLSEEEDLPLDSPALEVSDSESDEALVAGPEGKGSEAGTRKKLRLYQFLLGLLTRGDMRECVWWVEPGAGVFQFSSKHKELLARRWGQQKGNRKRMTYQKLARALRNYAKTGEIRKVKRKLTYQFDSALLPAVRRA
Procedure, shortened: as §1

ELK3 = biological target: T6, ELK3 (Homo sapiens, UniProt P41970 1-407); details: protein: recombinant; tags: N-terminal GST; dsDNA, one strand shown
T6 sequence: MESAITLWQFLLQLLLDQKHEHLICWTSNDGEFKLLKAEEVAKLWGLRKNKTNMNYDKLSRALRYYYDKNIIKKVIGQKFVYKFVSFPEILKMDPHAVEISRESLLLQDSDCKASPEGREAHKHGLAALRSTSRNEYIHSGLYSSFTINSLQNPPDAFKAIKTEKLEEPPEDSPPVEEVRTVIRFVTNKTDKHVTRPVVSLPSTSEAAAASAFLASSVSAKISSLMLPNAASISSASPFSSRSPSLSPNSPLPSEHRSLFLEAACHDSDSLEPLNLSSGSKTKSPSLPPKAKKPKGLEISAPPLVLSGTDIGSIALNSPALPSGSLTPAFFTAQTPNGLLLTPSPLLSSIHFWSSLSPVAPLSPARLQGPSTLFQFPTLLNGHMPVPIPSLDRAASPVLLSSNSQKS
Procedure, shortened: as §1

FEV = biological target: T7, FEV (Homo sapiens, UniProt Q99581 1-238); details: protein: recombinant; tags: N-terminal GST; dsDNA, one strand shown
T7 sequence: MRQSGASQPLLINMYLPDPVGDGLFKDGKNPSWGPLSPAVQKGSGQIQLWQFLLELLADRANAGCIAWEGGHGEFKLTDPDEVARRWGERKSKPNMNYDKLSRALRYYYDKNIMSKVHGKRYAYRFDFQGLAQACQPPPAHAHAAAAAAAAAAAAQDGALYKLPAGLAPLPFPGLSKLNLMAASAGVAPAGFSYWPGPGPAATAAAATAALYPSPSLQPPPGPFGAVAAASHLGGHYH
Procedure, shortened: as §1

ETV5 = ETV5 (Homo sapiens, UniProt P41161 1-510); details: protein: recombinant; tags: N-terminal GST; dsDNA, one strand shown
Sequence of ETV5 (P41161 whole entry): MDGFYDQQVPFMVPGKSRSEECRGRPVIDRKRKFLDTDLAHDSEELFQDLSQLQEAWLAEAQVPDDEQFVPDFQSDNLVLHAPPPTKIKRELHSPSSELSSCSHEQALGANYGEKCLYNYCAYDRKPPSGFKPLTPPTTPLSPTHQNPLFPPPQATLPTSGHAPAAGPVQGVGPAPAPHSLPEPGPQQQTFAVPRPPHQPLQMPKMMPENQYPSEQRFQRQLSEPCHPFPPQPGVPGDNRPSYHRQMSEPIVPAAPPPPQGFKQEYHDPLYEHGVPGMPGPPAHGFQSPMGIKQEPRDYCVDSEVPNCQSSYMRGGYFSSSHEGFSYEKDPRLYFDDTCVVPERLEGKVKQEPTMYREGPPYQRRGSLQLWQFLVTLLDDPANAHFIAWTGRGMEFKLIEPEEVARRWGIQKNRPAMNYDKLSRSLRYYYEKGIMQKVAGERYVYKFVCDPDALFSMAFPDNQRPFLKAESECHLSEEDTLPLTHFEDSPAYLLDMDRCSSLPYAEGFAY
Procedure, shortened: as §1

HSF1 = HSF1 (Homo sapiens, UniProt Q00613 1-529); details: protein: recombinant; tags: N-terminal GST; chain copies: 3; dsDNA, one strand shown
Sequence of HSF1 (Q00613 whole entry): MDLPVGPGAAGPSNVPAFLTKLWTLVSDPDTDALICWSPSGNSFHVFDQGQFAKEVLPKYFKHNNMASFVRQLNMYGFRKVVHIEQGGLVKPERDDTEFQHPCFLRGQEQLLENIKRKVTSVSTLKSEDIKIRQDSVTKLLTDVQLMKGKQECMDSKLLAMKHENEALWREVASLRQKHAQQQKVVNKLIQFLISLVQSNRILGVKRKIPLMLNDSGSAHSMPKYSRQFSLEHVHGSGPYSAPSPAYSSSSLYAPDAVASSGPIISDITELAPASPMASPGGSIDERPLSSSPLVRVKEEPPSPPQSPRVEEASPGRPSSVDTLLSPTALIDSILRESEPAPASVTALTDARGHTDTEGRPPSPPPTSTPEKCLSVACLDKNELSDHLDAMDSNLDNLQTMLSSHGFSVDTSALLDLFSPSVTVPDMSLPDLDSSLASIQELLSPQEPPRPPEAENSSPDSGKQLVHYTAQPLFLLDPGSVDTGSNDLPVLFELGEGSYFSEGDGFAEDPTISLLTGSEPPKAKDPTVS
Procedure, shortened: as §1

SPIC = biological target: T8, SPIC (Homo sapiens, UniProt Q8N5J4 1-248); details: protein: recombinant; tags: N-terminal GST; dsDNA, one strand shown
T8 sequence: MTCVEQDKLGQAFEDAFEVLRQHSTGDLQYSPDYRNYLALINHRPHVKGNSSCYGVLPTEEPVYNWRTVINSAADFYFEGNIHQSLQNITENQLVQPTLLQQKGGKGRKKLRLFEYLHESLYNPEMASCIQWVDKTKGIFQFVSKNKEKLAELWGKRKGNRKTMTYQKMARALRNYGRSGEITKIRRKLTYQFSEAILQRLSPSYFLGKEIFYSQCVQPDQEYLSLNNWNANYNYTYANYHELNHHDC
Procedure, shortened: as §1

ELF4 = ELF4 (Homo sapiens, UniProt Q99607 1-663); details: protein: recombinant; tags: N-terminal GST; dsDNA, one strand shown
Sequence of ELF4 (Q99607 whole entry): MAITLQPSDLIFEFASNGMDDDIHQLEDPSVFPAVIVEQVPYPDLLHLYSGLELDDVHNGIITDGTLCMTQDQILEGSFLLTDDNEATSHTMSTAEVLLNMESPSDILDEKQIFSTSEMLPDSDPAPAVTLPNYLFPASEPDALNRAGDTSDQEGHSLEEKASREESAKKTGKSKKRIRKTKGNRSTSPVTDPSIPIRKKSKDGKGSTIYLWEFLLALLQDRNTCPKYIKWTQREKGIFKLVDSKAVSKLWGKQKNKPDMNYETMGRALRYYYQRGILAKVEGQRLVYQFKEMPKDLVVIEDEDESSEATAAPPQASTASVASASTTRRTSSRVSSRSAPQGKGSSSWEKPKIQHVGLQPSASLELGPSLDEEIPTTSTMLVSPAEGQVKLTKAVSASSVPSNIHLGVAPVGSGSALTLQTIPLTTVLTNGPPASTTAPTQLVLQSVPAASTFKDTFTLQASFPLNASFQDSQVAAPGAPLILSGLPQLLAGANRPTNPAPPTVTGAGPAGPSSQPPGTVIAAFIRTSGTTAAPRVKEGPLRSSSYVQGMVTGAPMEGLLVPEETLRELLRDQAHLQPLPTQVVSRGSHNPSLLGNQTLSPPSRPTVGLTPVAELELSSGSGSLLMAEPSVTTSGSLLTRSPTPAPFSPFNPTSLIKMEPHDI
Procedure, shortened: as §1

ELK4 = biological target: T9, ELK4 (Homo sapiens, UniProt P28324-2 1-405); details: protein: recombinant; tags: N-terminal GST; dsDNA, one strand shown
T9 sequence: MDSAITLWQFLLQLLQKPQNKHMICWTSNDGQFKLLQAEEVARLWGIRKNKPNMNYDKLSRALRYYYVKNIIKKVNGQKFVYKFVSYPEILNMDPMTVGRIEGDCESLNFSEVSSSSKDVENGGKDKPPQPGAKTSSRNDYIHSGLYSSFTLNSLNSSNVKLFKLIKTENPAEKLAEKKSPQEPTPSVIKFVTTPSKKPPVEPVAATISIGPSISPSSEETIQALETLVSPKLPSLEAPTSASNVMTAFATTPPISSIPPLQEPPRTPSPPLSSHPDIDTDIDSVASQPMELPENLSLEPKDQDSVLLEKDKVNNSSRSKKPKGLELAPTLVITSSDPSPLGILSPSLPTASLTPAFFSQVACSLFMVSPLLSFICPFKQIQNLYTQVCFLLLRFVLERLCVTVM
Procedure, shortened: as §1

ETV2 = biological target: T10, ETV2 (Homo sapiens, UniProt O00321 1-342); details: protein: recombinant; tags: N-terminal GST; dsDNA, one strand shown
T10 sequence: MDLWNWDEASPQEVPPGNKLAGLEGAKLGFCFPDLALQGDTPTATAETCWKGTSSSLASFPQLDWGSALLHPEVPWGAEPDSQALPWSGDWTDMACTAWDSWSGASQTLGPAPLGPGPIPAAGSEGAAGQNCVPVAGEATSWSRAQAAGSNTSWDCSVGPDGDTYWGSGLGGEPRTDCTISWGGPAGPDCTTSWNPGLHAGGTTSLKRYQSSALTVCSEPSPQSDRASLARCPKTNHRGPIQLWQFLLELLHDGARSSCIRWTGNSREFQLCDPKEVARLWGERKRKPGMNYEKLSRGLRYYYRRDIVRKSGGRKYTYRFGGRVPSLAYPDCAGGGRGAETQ
Procedure, shortened: as §1

ELF3 = biological target: T11, ELF3 (Homo sapiens, UniProt P78545 1-371); details: protein: recombinant; tags: N-terminal GST; dsDNA, one strand shown
T11 sequence: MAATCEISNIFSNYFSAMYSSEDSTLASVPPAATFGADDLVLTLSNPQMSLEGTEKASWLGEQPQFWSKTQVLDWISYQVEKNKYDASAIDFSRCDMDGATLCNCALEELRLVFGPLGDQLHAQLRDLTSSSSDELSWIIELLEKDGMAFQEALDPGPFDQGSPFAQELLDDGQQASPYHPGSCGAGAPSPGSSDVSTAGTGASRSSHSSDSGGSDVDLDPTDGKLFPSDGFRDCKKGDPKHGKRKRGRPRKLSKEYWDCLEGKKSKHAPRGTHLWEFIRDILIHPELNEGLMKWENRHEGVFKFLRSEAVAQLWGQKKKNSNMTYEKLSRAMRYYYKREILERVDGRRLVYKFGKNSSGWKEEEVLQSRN
Procedure, shortened: as §1

CRX = CRX (Homo sapiens, UniProt O43186 1-299); details: protein: recombinant; tags: N-terminal GST; dsDNA, one strand shown
Sequence of CRX (O43186 whole entry): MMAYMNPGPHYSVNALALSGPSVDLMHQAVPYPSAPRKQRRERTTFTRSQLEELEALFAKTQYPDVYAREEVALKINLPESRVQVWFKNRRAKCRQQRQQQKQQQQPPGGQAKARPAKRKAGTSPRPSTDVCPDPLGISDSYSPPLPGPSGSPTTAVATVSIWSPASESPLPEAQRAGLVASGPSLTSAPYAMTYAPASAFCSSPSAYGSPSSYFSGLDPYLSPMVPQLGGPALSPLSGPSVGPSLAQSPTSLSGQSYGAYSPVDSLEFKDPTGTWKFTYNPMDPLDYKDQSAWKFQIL
Procedure, shortened: as §1

ETV1 = ETV1 (Homo sapiens, UniProt P50549 1-477); details: protein: recombinant; tags: N-terminal GST; dsDNA, one strand shown
Sequence of ETV1 (P50549 whole entry): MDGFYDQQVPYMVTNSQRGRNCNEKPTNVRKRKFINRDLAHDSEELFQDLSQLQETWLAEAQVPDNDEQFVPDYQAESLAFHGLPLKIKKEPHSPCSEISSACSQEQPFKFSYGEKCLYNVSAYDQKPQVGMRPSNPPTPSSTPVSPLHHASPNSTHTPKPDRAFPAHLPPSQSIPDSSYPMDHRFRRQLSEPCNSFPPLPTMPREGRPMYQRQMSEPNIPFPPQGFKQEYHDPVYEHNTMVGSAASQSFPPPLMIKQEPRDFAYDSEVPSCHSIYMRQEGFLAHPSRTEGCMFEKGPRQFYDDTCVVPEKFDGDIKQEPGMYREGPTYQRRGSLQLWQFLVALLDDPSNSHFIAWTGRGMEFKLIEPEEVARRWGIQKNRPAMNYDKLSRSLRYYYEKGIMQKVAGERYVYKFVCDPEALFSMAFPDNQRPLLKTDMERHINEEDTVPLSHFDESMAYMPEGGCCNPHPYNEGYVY
Procedure, shortened: as §1

## CCTAGC
FLI1
  binding signal: 1.18 fold enrichment (6-mer frequency, TF over GST control)
ELK1
  binding signal: 1.1 fold enrichment (6-mer frequency, TF over GST control)
GABPA
  binding signal: 1.31 fold enrichment (6-mer frequency, TF over GST control)
ERG
  binding signal: 1.14 fold enrichment (6-mer frequency, TF over GST control)
ELF1
  binding signal: 1.24 fold enrichment (6-mer frequency, TF over GST control)
EHF
  binding signal: 1.2 fold enrichment (6-mer frequency, TF over GST control)
SPI1
  binding signal: 1.04 fold enrichment (6-mer frequency, TF over GST control)
SPIB
  binding signal: 1.26 fold enrichment (6-mer frequency, TF over GST control)
ELK3
  binding signal: 1.22 fold enrichment (6-mer frequency, TF over GST control)
FEV
  binding signal: 1.18 fold enrichment (6-mer frequency, TF over GST control)
ETV5
  binding signal: 1.15 fold enrichment (6-mer frequency, TF over GST control)
HSF1
  binding signal: 1.17 fold enrichment (6-mer frequency, TF over GST control)
SPIC
  binding signal: 1.17 fold enrichment (6-mer frequency, TF over GST control)
ELF4
  binding signal: 1.16 fold enrichment (6-mer frequency, TF over GST control)
ELK4
  binding signal: 1.13 fold enrichment (6-mer frequency, TF over GST control)
ETV2
  binding signal: 1.13 fold enrichment (6-mer frequency, TF over GST control)
ELF3
  binding signal: 1.12 fold enrichment (6-mer frequency, TF over GST control)
CRX
  binding signal: 1.02 fold enrichment (6-mer frequency, TF over GST control)
ETV1
  binding signal: 1.13 fold enrichment (6-mer frequency, TF over GST control)
